In the library only some 1.1% were active in any assay of this set; here they are far more common.
RXFP1 agonist – activates the human relaxin receptor RXFP1; Q9HBX9; HEK293T-RXFP1 cAMP TR-FRET, 30 min; response scale: percent of porcine relaxin response, buffer zero; Potency, µM (series often up to 57.5 µM), usual class: activators; actives 0.3% (n = 370,000); AID 2676; active = well fitted activation curve with a large enough effect; inconclusive = small, poorly fitted or top-dose-only effect; also: nearly all actives have a fitted effect of over 60% in size
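HEK293 cells stably expressing RXFP1, treated 30 min at 37C with compounds plus PDE4 inhibitor Ro 20174; cAMP measured by HTRF TR-FRET. Normalized to buffer and 29 nM porcine relaxin; EC50 by Hill fit.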
TRPV1 agonist – agonists of human vanilloid receptor 1 (TRPV1); activation, % at 8.33 µM; actives 0.19% (n = 320,000); Q8NER1; TRPV1-expressing cells, Fluo-8 calcium influx, agonist mode; in the data active = activation above about 80%; inconclusive = between about 30% and that limit
Target sequence (Q8NER1 whole entry, looked up): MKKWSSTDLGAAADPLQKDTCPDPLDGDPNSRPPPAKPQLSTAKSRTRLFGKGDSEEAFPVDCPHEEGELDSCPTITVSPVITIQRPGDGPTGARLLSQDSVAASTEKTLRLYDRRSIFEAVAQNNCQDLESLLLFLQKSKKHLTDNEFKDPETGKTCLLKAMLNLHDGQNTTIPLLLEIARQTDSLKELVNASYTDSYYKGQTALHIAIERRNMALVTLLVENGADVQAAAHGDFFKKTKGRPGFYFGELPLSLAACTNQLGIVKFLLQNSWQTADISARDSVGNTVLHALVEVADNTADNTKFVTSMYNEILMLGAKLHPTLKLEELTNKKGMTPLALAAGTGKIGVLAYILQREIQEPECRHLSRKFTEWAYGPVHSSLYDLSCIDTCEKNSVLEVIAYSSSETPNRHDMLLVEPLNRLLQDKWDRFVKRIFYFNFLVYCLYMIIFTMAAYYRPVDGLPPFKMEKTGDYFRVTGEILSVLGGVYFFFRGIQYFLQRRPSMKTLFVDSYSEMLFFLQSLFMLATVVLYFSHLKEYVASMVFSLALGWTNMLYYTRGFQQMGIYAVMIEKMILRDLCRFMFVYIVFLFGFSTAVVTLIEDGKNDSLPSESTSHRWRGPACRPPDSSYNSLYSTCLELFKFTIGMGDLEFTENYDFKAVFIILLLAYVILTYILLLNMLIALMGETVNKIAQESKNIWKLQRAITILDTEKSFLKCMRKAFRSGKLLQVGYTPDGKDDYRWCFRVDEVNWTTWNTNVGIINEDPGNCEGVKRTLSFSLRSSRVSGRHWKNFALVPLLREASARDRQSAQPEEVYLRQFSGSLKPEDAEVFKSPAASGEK
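Cells expressing TRPV1 were dye-loaded with Fluo-8 and read kinetically: 10 s baseline, 3 min after compound (agonist portion), then 2 min after EC20 capsaicin (allosteric enhancer portion). Calcium-bound dye fluorescence at 480/520 nm.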
gsp antag – antagonizes gsp, the McCune-Albright syndrome mutation. gsp-mutant cells, cAMP HTRF, 30 min. Potency, µM (top dose mostly 76.9 µM), actives largely listed as inhibitors. actives 0.4% (n = 340,000); calls by dose curve; cell line not stated here;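 also: intracellular cAMP measured with PDE inhibitor Ro 20-1724 present during compound exposure; nearly all actives have a fitted effect of over 65% in size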
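HTRF cAMP read-out (cAMP-d2 plus anti-cAMP antibody-K in lysis buffer, 30 min RT). Before lysis, cells are exposed to compounds with […] for 30 min at 37C in DPBS containing Ca/Mg, BSA and Tween 20.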
gsp ag – activates gsp, the McCune-Albright syndrome mutation; gsp mutant cells, cAMP HTRF, 30 min; Potency, µM (top dose mostly 76.9 µM), actives largely listed as activators; actives 0.13% (n = 340,000); active = well fitted activation curve with a large enough effect; inconclusive = small, poorly fitted or top-dose-only effect, or another doubt; inactive = no such curve, though single readings can be large or run the other way; cell line not stated here;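 also: phosphodiesterase inhibitor Ro 20-1724 added with compounds to block cAMP breakdown; nearly all actives have a fitted effect of over 60% in size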
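Cells in DMEM/10% FBS with G418 were pretreated with compounds in DMSO plus […] (300 uM stock) for 30 min at 37C. cAMP was measured by HTRF (cAMP-d2 plus anti-cAMP antibody-K) after 30 min at room temperature.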
TRPV1 potentiator – human TRPV1 potentiation | Q8NER1 | TRPV1-expressing cells, Fluo-8 calcium influx, capsaicin EC20 potentiation | potentiation, % at 8.33 µM | actives 0.02% (n = 320,000) | AID 540277; in the data active = potentiation above about 80%; inconclusive = between about 30% and that limit
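TRPV1-expressing cells were cultured overnight at 35.5C and loaded with Fluo-8 calcium dye for 40 to 90 min at room temperature. After a 10 s baseline, compound was added and calcium influx was read kinetically for 3 min (ex 480/em 520 nm).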
RXFP1 antag – antagonists of human relaxin receptor RXFP1; Q9HBX9; HEK293-RXFP1, relaxin-stimulated cAMP HTRF, 30 min; stronger effect = lower value; activity change, negative = inhibition, % at 57.5 µM; actives 0.59% (n = 350,000); AID 1259400;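 active = activity change of -60% or lower, but not beyond a set lower limit; inconclusive = change between -60% and -40%, or beyond the set limit; inactive = change above -40%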
A number is an active result; [ ] = remark or other dose.

How did CCOc1ccc(C(=O)NN2CCOCC2)cc1 do in these assays?
RXFP1 agonist: inactive; TRPV1 agonist: inactive; gsp antag: inactive; gsp ag: inconclusive; TRPV1 potentiator: inactive; RXFP1 antag: inactive

How did CCOCCn1ccc2c(OCC(=O)Nc3cc(C)cc(C)c3)cccc2c1=O do in these assays?
RXFP1 agonist: inactive

How did O=C(Nc1ccc(C(F)(F)F)cc1)C1(c2ccccc2)CC1 do in these assays?
RXFP1 agonist: inactive; TRPV1 agonist: inactive; gsp antag: inactive; gsp ag: inactive[15.4 µM]; TRPV1 potentiator: inactive; RXFP1 antag: -63

How did O=C(CSc1nc2ccsc2c(=O)n1CC1CCC(C(=O)O)CC1)c1ccc(F)cc1 (stereo not given) do in these assays?
RXFP1 agonist: inactive; TRPV1 agonist: inactive; gsp antag: inconclusive; gsp ag: inconclusive; TRPV1 potentiator: inactive; RXFP1 antag: inactive

Results for CCc1ccc(CN2CCCC(C(=O)Nc3ccccc3-c3ccc(OC)cc3)C2)o1 (stereo not given) ?
RXFP1 agonist: inactive; TRPV1 agonist: inconclusive; gsp antag: inactive; gsp ag: inactive; TRPV1 potentiator: inactive; RXFP1 antag: -77

Results for CCCCCCCCC[n+]1cccc2c3ccccc3ccc21 ?
RXFP1 agonist: inactive; TRPV1 agonist: inactive; gsp antag: inactive; gsp ag: inactive; TRPV1 potentiator: inactive; RXFP1 antag: -60.1

How did Cc1cccc(C)c1NS(=O)(=O)c1ccc(NC(=O)c2ccc(Cl)c([N+](=O)[O-])c2)cc1 do in these assays?
RXFP1 agonist: inactive; TRPV1 agonist: inactive; gsp antag: 25µM; gsp ag: inconclusive; TRPV1 potentiator: inactive; RXFP1 antag: inactive

Results for COC(=O)c1ccc(OCC2c3cc(OC)c(OC)cc3CCN2C(=O)C(C)C)cc1 (stereo not given) ?
RXFP1 agonist: inactive

Results for CC(=O)c1c(C)[nH]c(C(=O)COc2cc(C)ccc2C(C)C)c1C ?
RXFP1 agonist: inactive; TRPV1 agonist: inactive; gsp antag: 11µM; gsp ag: inactive; TRPV1 potentiator: inactive; RXFP1 antag: inactive

What do the screens show for `N#Cc1cccc(S(=O)(=O)N2CCN(c3ccnc4cc(Cl)ccc34)CC2)c1`?
RXFP1 agonist: inactive; TRPV1 agonist: inactive; gsp antag: 25µM; gsp ag: inactive; TRPV1 potentiator: inactive; RXFP1 antag: inactive

What do the screens show for `Cc1ccc(C2=NN(CC(=O)NCCCN(CC(C)C)CC(C)C)C(=O)CC2)cc1`?
RXFP1 agonist: inactive; RXFP1 antag: inactive

What do the screens show for `CCOCCCn1c(=S)[nH]c2cc(C(=O)NCCCN(CC)CC)ccc2c1=O`?
RXFP1 agonist: inactive; TRPV1 agonist: inactive; gsp antag: inactive; gsp ag: inactive; TRPV1 potentiator: 105.3; RXFP1 antag: inactive

Results for CC(C)C(NC(=O)Cc1ccccc1)C(=O)N1CCN(c2cccc(Cl)c2)CC1 (stereo not given) ?
RXFP1 agonist: inactive; TRPV1 agonist: inactive; gsp antag: 28µM; gsp ag: inactive; TRPV1 potentiator: inactive; RXFP1 antag: inactive

What do the screens show for `CCCN1C(=O)/C(=C/c2ccc(N3CCCC3)c(C)c2)NC1=S`?
RXFP1 agonist: inactive; gsp antag: inactive; gsp ag: inactive; RXFP1 antag: inactive

What do the screens show for `COc1cccc(C2NC(=O)c3n[nH]c(-c4cccs4)c32)c1` (stereo not given)?
RXFP1 agonist: inactive

What do the screens show for `COc1ccc(CN2C(=O)c3cccnc3C2=O)cc1S(=O)(=O)N1CCOc2ccc(Cl)cc21`?
RXFP1 agonist: inactive; TRPV1 agonist: inactive; gsp antag: inactive; gsp ag: inactive; TRPV1 potentiator: inactive; RXFP1 antag: inactive

What do the screens show for `C=CCN1C(=O)c2ccccc2NC1c1cc(Br)cs1` (stereo not given)?
RXFP1 agonist: inactive; TRPV1 agonist: inactive; gsp antag: inactive; gsp ag: inactive[15.4 µM]; TRPV1 potentiator: inconclusive; RXFP1 antag: inactive

Results for CCOc1ccccc1N1CCN(C(=O)c2cc(-c3cc(OC)ccc3OC)nc3ccccc23)CC1 ?
RXFP1 agonist: inactive; TRPV1 agonist: inconclusive; gsp antag: 14µM; gsp ag: inactive; TRPV1 potentiator: inactive; RXFP1 antag: inactive

How did CCN(CC(=O)Nc1ccc(OC)cc1)C(=O)c1oc2c(Cl)cccc2c1C do in these assays?
RXFP1 agonist: inactive; TRPV1 agonist: inactive; gsp antag: inactive; gsp ag: inactive[15.4 µM]; TRPV1 potentiator: inactive; RXFP1 antag: -99.8

Results for Cc1ccc(S(=O)(=O)NCCC(=O)NC(C)CCc2ccccc2)cc1 (stereo not given) ?
RXFP1 agonist: inactive; TRPV1 agonist: inactive; gsp antag: inactive; gsp ag: inactive[15.4 µM]; TRPV1 potentiator: inactive; RXFP1 antag: -62

What do the screens show for `CC(C)(C)CC(C)(C)c1ccc(O)c(-n2nc3ccccc3n2)c1`?
RXFP1 antag: inactive

How did CCCCCCCCn1c2c(c(=N)c3ccccc31)CCC2 do in these assays?
RXFP1 agonist: inactive; TRPV1 agonist: inactive; gsp antag: inactive; gsp ag: inactive[15.4 µM]; TRPV1 potentiator: inactive; RXFP1 antag: inactive

Results for CCC(=O)N1CCc2cc(S(=O)(=O)N(C)c3ccc(OC)cc3OC)ccc21 ?
RXFP1 agonist: inactive; TRPV1 agonist: inactive; gsp antag: inactive; gsp ag: inactive; TRPV1 potentiator: inactive; RXFP1 antag: inactive

Results for CC1CCN(S(=O)(=O)c2ccc(Cl)cc2)CC1 ?
RXFP1 agonist: inactive; TRPV1 agonist: inactive; gsp antag: 50µM; gsp ag: inactive; TRPV1 potentiator: inactive; RXFP1 antag: inactive

Results for O=C(O)c1ccccc1NS(=O)(=O)c1cccc(-n2sc3ccccc3c2=O)c1 ?
RXFP1 agonist: inactive; TRPV1 agonist: inactive; gsp antag: inconclusive; gsp ag: inactive; TRPV1 potentiator: inactive; RXFP1 antag: -115

Results for Cc1cc(-c2c(C)[nH]n(-c3ccccc3)c2=O)n(-c2ccccc2)n1 ?
RXFP1 agonist: inactive; TRPV1 agonist: inactive; gsp antag: inactive; gsp ag: inactive; TRPV1 potentiator: inactive; RXFP1 antag: inactive

What do the screens show for `COC(=O)c1ccc(NC(=O)c2ccc3c(c2)C(=O)N(Cc2cccnc2)C3=O)cc1`?
RXFP1 agonist: inactive; TRPV1 agonist: inactive; gsp antag: 39.8µM; gsp ag: inactive; TRPV1 potentiator: inactive; RXFP1 antag: inactive

What do the screens show for `COc1ccc(C2C(C(=O)c3cccs3)=C(O)C(=O)N2c2nnc(C)s2)cc1OC` (stereo not given)?
RXFP1 agonist: inactive; TRPV1 agonist: inactive; gsp antag: inactive; gsp ag: inactive; TRPV1 potentiator: inactive; RXFP1 antag: inactive

Compound activity as filed in PubChem BioAssay.
